# ATXN viability: cell viability loss in ATXN counter-screen; S2 cells (HEK-293 line with an ATXN2-luciferase reporter) viability, CellTiter-Fluor protease fluorescence, 24 h; Potency, µM (titrated, usually from 56.7 µM), usual class: cytotoxic; 400,000 compounds, 0.49% hits; AID 651635; further: nearly all actives have a fitted effect of over 40% in size
# VP16 counter: inhibits Gal4-VP16 luciferase reporter, ROR gamma counter-screen; Drosophila S2 Gal4-VP16 UAS-luciferase, luminescence, 20 h; Potency, µM (titrated, usually from 53.6 µM), for inactives: at the top dose activity, negative = inhibition, actives largely listed as inhibitors; 310,000 compounds, 3.5% hits;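 further: Gal4-VP16 expression switched on by copper sulfate through the metallothionein promoter; on the % scale 0 is the no-effect control and ±100 the full control effect; nearly all actives have a fitted effect of over 50% in size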
# ATXN2 expr inh: reduces ATXN2 reporter expression in HEK-293 cells; HEK-293 ATXN2-luciferase reporter, luminescence, 24 h; Potency, µM (series often up to 57 µM), for the others: at the top dose activity change, negative = inhibition, most hits filed as inhibitors; 360,000 compounds, 0.72% hits; further: on the % scale 0 is the no-effect control and ±100 the full control effect; nearly all actives have a fitted effect of over 55% in size
#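 qHTS (up to 57 uM final) was run with 24 h compound exposure of reporter cells at 37 °C. Each well was multiplexed: SteadyGlo luminescence measured ATXN2-luciferase expression after a fluorogenic Gly-Phe-AFC viability readout (25 uM final).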
# HepG2 viability: HepG2 cytotoxicity, counter-screen for TGF-b inhibitors | HepG2 CAGA-GFP viability, ATP luminescence, 18 h | 410,000 compounds, 0.76% hits | Potency, µM (top dose mostly 46.1 µM), inactives show at the highest dose activity change, negative = cytotoxicity, actives largely listed as cytotoxic | AID 588856
#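 CellTiter-Glo luminescence gave cytotoxicity after 18 hours at 37 degrees C. The cells were HepG2 CAGA-GFP in 1% FBS DMEM, stimulated with 500 pg/mL TGF-beta after compound addition. %Activity was normalised to no-cell wells (complete cell-killing) and DMSO (no toxicity), and curves were fitted and classified.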
# RORgamma inh: blocks mouse ROR gamma transcriptional activity; Potency, µM (titrated, usually from 53.6 µM), for inactives: at the highest dose activity change, negative = inhibition, most hits filed as inhibitors; 310,000 compounds, 5.4% hits; P51450; Drosophila S2 Gal4-RORgamma UAS-luciferase reporter, 20 h; further: on the % scale 0 is the no-effect control and ±100 the full control effect; nearly all actives have a fitted effect of over 60% in size
# Target sequence (P51450 whole entry, looked up, the tested form may be a part): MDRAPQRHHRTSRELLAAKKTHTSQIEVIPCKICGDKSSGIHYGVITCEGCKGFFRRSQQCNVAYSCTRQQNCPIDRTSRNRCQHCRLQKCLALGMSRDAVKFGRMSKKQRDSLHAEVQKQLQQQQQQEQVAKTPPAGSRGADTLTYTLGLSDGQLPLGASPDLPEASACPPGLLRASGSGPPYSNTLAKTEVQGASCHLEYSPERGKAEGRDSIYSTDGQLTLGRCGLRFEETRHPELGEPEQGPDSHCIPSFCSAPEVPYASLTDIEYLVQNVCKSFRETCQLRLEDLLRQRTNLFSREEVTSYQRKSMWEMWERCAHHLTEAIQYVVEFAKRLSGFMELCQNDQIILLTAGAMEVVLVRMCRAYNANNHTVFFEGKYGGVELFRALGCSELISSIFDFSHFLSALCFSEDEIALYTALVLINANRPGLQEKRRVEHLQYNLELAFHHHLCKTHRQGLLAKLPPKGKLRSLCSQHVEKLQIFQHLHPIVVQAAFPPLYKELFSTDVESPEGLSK
#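 A Gal4/UAS one-hybrid system in insect cells: metallothionein-promoter Gal4–ROR gamma fusion plus Photinus luciferase reporter. Copper sulfate 700 uM final, 20 hr ambient incubation, luminescent detection after 10 min with reagent.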
# TGFb SMAD3 inh: blocks TGF-b signaling | Potency, µM (highest dose often 46.1 µM), for the others: at the highest dose activity, negative = inhibition, most hits filed as inhibitors | 410,000 compounds, 1.2% hits | HepG2 CAGA-GFP TGF-b/SMAD3 reporter, GFP fluorescence, 18 h; TGF-beta stimulated, 500 pg/mL final; further: on the % scale 0 is the no-effect control and ±100 the full control effect; nearly all actives have a fitted effect of over 65% in size
#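 Read-out: total well GFP (ex488/em500-530) summed from mean per-cell fluorescence. Cells: HEPG2 CAGA-GFP, 1% FBS DMEM, 18 h at 37 degrees C with 500 pg/mL final TGF-beta. Unstimulated wells served as the full-inhibition control; stimulated DMSO wells = 0%.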
# * = called active by the depositor; i = inactive; ? = inconclusive; . = no result given; [ ] = dose if it differs, or a comment. Rows were chosen to be rich in hits. Some 6.3% of all compounds tested hit in one or more screens of this group. The call rests on the fitted dose curve; in most records, active means well fitted curve in the direction sought with a large enough effect; inconclusive means small, poorly fitted or top-dose-only effect, or another doubt; inactive means no such curve, though single readings can be large; an effect the other way counts as inactive or inconclusive. Potency means the concentration at half of the fitted maximal effect.
SMILES,ATXN viability,VP16 counter,ATXN2 expr inh,HepG2 viability,RORgamma inh,TGFb SMAD3 inh
CCCC(=O)NC(c1ccc(OC)cc1)c1ccc2cccnc2c1O (stereo not drawn),.,4.47µM*,1.89µM*,-8.7%,1.78µM*,?
CCOc1ccc(-n2c(N)c(-c3nc4ccccc4n3C)c3nc4ccccc4nc32)cc1,i,1.26µM*,2.5%,-1.5%,1µM*,-1.4%
Cc1cccc(NC(=S)NC(=O)c2cccs2)n1,i,?,43.3%,-38.0%,3.55µM*,-25.0%
CC(C)Sc1nnc(NC(=O)CCc2ccccc2)s1,i,-19.6%,5.1%,-2.6%,11.2%,-0.4%
Nc1cccnc1Sc1cccc(Cl)c1,i,-13.2%,2.1%,-0.4%,1.3%,-0.6%
CCc1ccc(C(=O)c2cn(CC(=O)NCCc3ccccc3)c3nc(C)ccc3c2=O)cc1,i,.,12.4%,-0.3%,.,-13.2%
COc1cc(CN2CCOc3ccc(CN4CCC(O)(c5cccnc5)CC4)cc3C2)cc(OC)c1,i,.,.,.,.,.
CNC(=S)Nc1ccc(Cc2ccncc2)cc1,?,-5.2%,2.9%,-0.2%,-22.5%,-0.9%
O=C1CC(O)(C(F)(F)F)Oc2c1ccc1ccccc21 (stereo not drawn),i,8.8%,-12.3%,10µM*,7.1%,15.8µM*
CNC(=O)NC(=O)C(C)OC(=O)CCCSc1nc2ccccc2s1 (stereo not drawn),i,4.47µM*,?,6.2%,7.08µM*,-7.7%
Cc1csc2c(N3CCN(C(=O)Nc4ccc(Cl)c(Cl)c4)CC3)ncnc12,?,-23.8%,20µM*,-29.0%,?,?
O=C(Nc1ccccn1)c1onc2c1CCCC2,i,8.91µM*,?,5.01µM*,6.31µM*,0.0%
Cc1cc(C)c2nc(N(CCCN(C)C)C(=O)c3ccc(S(=O)(=O)N4CCCCCC4)cc3)sc2c1,i,.,?,-74.3%,.,15.8µM*
CC(C)(C)/C(O)=C(/C#N)c1nc2ccccc2[nH]1,i,?,0.4%,4.2%,11.2µM*,17.3%
OC(c1ccccc1)(c1ccccc1)C1CCN(C(=S)NC2CCCC2)CC1,i,18.3%[10 µM],-11.9%,-14.7%,20µM*,-9.8%
O=C(NC1CCCCC1)C(=S)NCCc1ccccc1,i,2.3%,-5.2%[2.22 µM],-5.7%,20.0%,4.5%
COc1cccc(CN(C)C(=S)Nc2ccc(C)c(C)c2)c1,i,20.0%[10 µM],-16.3%,-24.1%,11.2µM*,?
Cc1ccc2cc(CNC(C)c3cccc4ccccc34)c(N3CCC(O)CC3)nc2c1 (stereo not drawn),i,.,.,.,.,.
O=C(/C=C/c1ccccc1[N+](=O)[O-])Nc1ccccc1,i,4.9%,.,-7.3%,-8.2%,1.0%
CC(=O)c1cccc(NC(=O)c2sc(-n3nc(C)c(CCC(C)C)c3C)nc2C)c1,i,.,12.1%,7.0%,.,23.0%
CCc1ccc2nc(N3CCN(C(=O)C4CC4)CC3)sc2c1,.,.,.,-28.4%,.,-5.4%
COCCCn1c(=S)[nH]c2c(sc3ccccc32)c1=O,i,?,0.5%,-2.5%,1.26µM*,2.2%
CC1(C)CC(=O)C=C(NNC(=O)c2ccccc2O)C1,i,11.2µM*,-31.6%,-41.8%,12.6µM*,4.8%
COc1cccc(Nc2nc(CN3CCOCC3)nc3sc4c(c23)CCCC4)c1,i,?,-3.3%,-1.8%,10µM*,27.1%
Cc1ccc(NC(=S)NCC(C)CSc2ccc(Cl)cc2)cc1 (stereo not drawn),i,?,-7.3%,-6.3%,2.82µM*,0.7%
SMILES,ATXN viability,VP16 counter,ATXN2 expr inh,HepG2 viability,RORgamma inh,TGFb SMAD3 inh
COc1cccc(NC(=O)N2CCN(c3nc(-c4cccc(OC)c4)cs3)CC2)c1,14.1µM*,-8.7%,.,-35.7%,-0.7%,?
Oc1cccc2ccc[n+](CC(O)CBr)c12 (stereo not drawn),.,.,.,-6.3%,.,2.1%
COC(=O)c1[nH]c2ccc(C)cc2c1NC(=O)CN1CCN(c2ccccc2)CC1,i,11.2µM*,184.7%,-19.9%,?,-7.9%
COc1ccccc1NC(=S)NCc1ccccc1,i,?,-1.6%,1.7%,14.1µM*,0.3%
CCOC(=O)CC[C@H](NC(=O)Cn1cnc2c(SC)nc(N)nc21)C(=O)OCC,i,.,-3.3%,-10.3%,.,-14.4%
CN(CC(=O)Nc1cccc(F)c1)C(=O)c1cc(-c2ccccc2)nc2ccccc12,?,.,-12.9%,-33.2%,.,?
COc1ccc(OC)c(NC(=O)c2c(NC(=O)CNCc3ccco3)sc3c2CCC3)c1,i,2.24µM*,-3.5%,10.6%,?,10.7%
S=c1[nH]nc(Cc2ccccc2)n1-c1ccccc1,i,20µM*,-3.4%,-2.2%,11.2µM*,15.2%
O=S(=O)(c1ccc(NC(=S)N/N=C/c2c3ccccc3cc3ccccc23)cc1)N1CCOCC1,?,7.08µM*,.,-23.9%,?,?
O=C(Nc1ccc(F)cc1F)N1CCN(c2ccc(Cl)c(Cl)c2)CC1,?,.,20µM*,-38.6%,.,?
Cc1cccc(-c2noc(-c3ccc(Cl)cc3[N+](=O)[O-])n2)c1,i,10µM*,102.8%,-6.4%,2.51µM*,0.9%
COc1ccc2c(c1)C(c1ccccc1OC)CC(=O)O2 (stereo not drawn),.,-0.2%,.,.,4.2%,.
CCOc1ccccc1NC(=S)NC(=O)CCCOc1ccc(Cl)cc1Cl,i,22.4µM*,-20.2%,-12.7%,5.01µM*,?
CCOc1ccc(NC(=S)N2CCC(C(O)(c3ccccc3)c3ccccc3)CC2)cc1,i,?,3.2%,-19.9%,12.6µM*,?
CCN(CC)C(=O)CSc1nc2sc3c(c2c(=O)n1CCOC)CCC3,i,5.4%,4.0%,-4.9%,1.4%[1.91 µM],5.4%
COc1ccc(OC)c(NC(=O)c2c(NCc3ccc(OC)c(OC)c3)sc3c2CCC3)c1,.,.,?,-8.7%,.,-4.4%
Cc1cc2oc(=O)cc(-c3ccccc3)c2c(C)c1-c1ccc(O)cc1,i,1.3%,-24.9%,-27.6%,-1.9%,?
C[C@H]1CN([C@@H](C)CO)C(=O)CCCn2nncc2CO[C@H]1CN(C)S(=O)(=O)c1cccs1,i,.,-7.5%,-33.1%,.,13.2%
O=C(/C=C\c1ccccc1)NCC(=O)N/N=C/c1ccc(O)cc1O,i,-13.2%,17.8µM*,-14.3%,-39.1%,-2.3%
CC(C)OCCCNC(=O)c1ccc2c(=O)n(Cc3ccc4c(c3)OCO4)c(=S)[nH]c2c1,i,1.8%,-32.0%,-20.2%,3.4%,-5.9%
Cc1cccc(NC(=S)N2CCN(c3ccccn3)CC2)c1,i,?,.,-0.4%,?,-15.9%
COC(=O)[C@]12CCCCC=C1N(Cc1ccccc1)C(=O)[C@H](CC(=O)NCc1cccc(C(F)(F)F)c1)C2,?,.,-24.1%,.,.,.
COC(=O)c1c(C)[nH]c(C(=O)/C=C/c2cccc(Cl)c2)c1C,?,?,20.9%,0.3%,8.91µM*,10.8%
CCN(CC(=O)Nc1ccc(OC)cc1)C(=O)Cc1coc2cc(C)c(C)cc12,i,.,-11.5%,11.2µM*,.,0.1%
